Experimental findings from PubChem BioAssay (EPA / NIEHS) are described below.

Results filed as inconclusive are left out. Active and inactive are the calls of the source. Rule for the calls, unless noted: active = hit-call score of the fitted dose curve at least 0.9, where 1 is the maximum; inactive = score below 0.9.

The target of assay [1] is Paired box protein Pax-6 (Homo sapiens) (UniProt P26367). Put plainly: ATG_Pax6_CIS: Attagene CIS-FACTORIAL HepG2 Assay for human Paired Box 6 (PAX6) (AID 2282956). Conditions: HepG2 CIS-FACTORIAL PAX6 reporter transcription, RNA readout; actives raise or lower the signal. The method, boiled down:
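Multiplexed cis-reporter HepG2 system; 24 h treatment; reporter mRNA read by RT-PCR/CE fluorescence; bidirectional fit vs DMSO.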

Assay [2] in a line: ATG_PXRE_CIS: Attagene CIS-FACTORIAL HepG2 Assay for human Pregnane X Receptor Element (PXRE) (AID 2282957). The note with it: HepG2 Attagene CIS-FACTORIAL PXRE reporter, mRNA; actives raise or lower the signal. The method, boiled down:
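Transfect HepG2 with MRTUs (cis promoter elements); dose chemical, incubate 24 h; isolate RNA, RT with oligo(dT), PCR, 6-FAM label, HpaI cut, CE. Gain/loss fit vs DMSO.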

Assay [3] can be described thus: ATG_RORE_CIS: Attagene CIS-FACTORIAL HepG2 Assay for human RAR-related Orphan Receptor Element (RORE) (AID 2282959). The note with it: HepG2 Attagene cis-factorial RORE reporter, mRNA; actives raise or lower the signal. The method, boiled down:
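Cells were HepG2 carrying transfected cis-regulated reporter constructs, dosed for 24 hours. Total RNA was reverse-transcribed and reporter cDNA amplified, fluorescently labeled and sized by capillary electrophoresis. Activity was fitted bidirectionally relative to DMSO.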

Assay [4] addresses Transcription factor Sp1 (Homo sapiens) (UniProt P08047). Put plainly: ATG_Sp1_CIS: Attagene CIS-FACTORIAL HepG2 Assay for human Specificity Protein 1 (Sp1) (AID 2282961). The note with it: HepG2 Sp1 cis-reporter transcription, actives raise or lower the signal. The procedure, abridged:
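Endogenous Sp1 activity was gauged in human liver HepG2 cells bearing transfected reporter units under a cis-regulating promoter. After 24 h dosing, reporter mRNA was quantified by RT-PCR with capillary electrophoresis, and activity fitted bidirectionally versus DMSO.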

The nature of assay [5]: ATG_SREBP_CIS: Attagene CIS-FACTORIAL HepG2 Assay for human Sterol Regulatory Element Binding (SREBP) (AID 2282962). The note with it: HepG2 Attagene cis-factorial SREBP reporter, mRNA; actives raise or lower the signal. The procedure, abridged:
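mRNA induction of transfected cis-promoter reporters in HepG2 cells, 24 h post-dose. Detection: RT-PCR with 6-FAM-labelled products, HpaI digest, capillary electrophoresis. DMSO served as negative control and baseline.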

The target of assay [6] is Signal transducer and activator of transcription 3 (Homo sapiens) (UniProt P40763). Put plainly: ATG_STAT3_CIS: Attagene CIS-FACTORIAL HepG2 Assay for human Signal Transducer and Activator of Transcription 3 (STAT3) (AID 2282963). The note with it: HepG2, Attagene cis-factorial STAT3 reporter transcription; actives raise or lower the signal. The method, boiled down:
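HepG2 cells transiently transfected with cis-element-driven multiple reporter transcription units; after 24 h chemical exposure, reporter mRNA measured by RT-PCR, 6-FAM primer-extension labelling, HpaI digestion and capillary electrophoresis. Bidirectional fitting versus DMSO baseline.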

Assay [7] is described as follows: ATG_TA_CIS: Attagene CIS-FACTORIAL HepG2 Assay for human TA Basal Promoter (AID 2282964). Conditions: HepG2 Attagene CIS-factorial TA basal promoter reporter; actives raise or lower the signal. The method, boiled down: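 Background-control readout: TA basal promoter reporter mRNA, fitted in both directions relative to DMSO. Measured by RT-PCR and capillary electrophoresis 24 hours after treating HepG2 human liver cells transiently carrying multiplexed cis-regulated reporter constructs.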

Assay [8] in a line: ATG_TCF_b_cat_CIS: Attagene CIS-FACTORIAL HepG2 Assay for human T-Cell-Factor with beta-catenin (TCF/b-cat) (AID 2282965). The note with it: HepG2 TCF/beta-catenin cis-reporter transcription, actives raise or lower the signal. The method, boiled down:
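Using capillary electrophoresis as the read-out, labelled reporter cDNA fragments from transiently transfected HepG2 were sized and quantified. Exposure lasted 24 hours; activity in either direction was referenced to DMSO.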

Assay [9] is described as follows: ATG_TAL_CIS: Attagene CIS-FACTORIAL HepG2 Assay for human TAL Basal Promoter (AID 2282966).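 Note: background control endpoint measuring basal TAL promoter reporter mRNA not a specific factor.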 The note with it: HepG2 Attagene cis-factorial TAL promoter reporter; actives raise or lower the signal. The procedure, abridged:
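Fluorescence of labelled reporter cDNA fragments, resolved by capillary electrophoresis, gave the readout. Human HepG2 liver cells carried transiently transfected cis-element reporter units and were treated for 24 hours; activity was fitted bidirectionally against DMSO.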

Assay [10] in a line: ATG_TGFb_CIS: Attagene CIS-FACTORIAL HepG2 Assay for human Transforming Growth Factor (TGF) (AID 2282967). The note with it: HepG2 Attagene CIS TGFb reporter, mRNA transcription; actives raise or lower the signal. The method, boiled down: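 Endogenous TGFB1-linked transcription factor activity read as reporter mRNA via RT-PCR and capillary electrophoresis, 24 h after dosing transiently transfected HepG2 cells. Gain or loss of signal fitted relative to DMSO.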

A short description of assay [11]: ATG_VDRE_CIS: Attagene CIS-FACTORIAL HepG2 Assay for human Vitamin D Receptor Element (VDRE) (AID 2282968). The note with it: HepG2 VDRE cis-reporter transcription, actives raise or lower the signal. The procedure, abridged: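 HepG2 cells transiently transfected with cis-element reporter units, dosed 24 h; reporter mRNA measured by RT-PCR, 6-FAM labeling, HpaI digestion and capillary electrophoresis. Activity fitted bidirectionally against DMSO baseline.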

The target of assay [12] is Nuclear receptor subfamily 1 group I member 3 (Homo sapiens) (UniProt Q14994). Put plainly: ATG_CAR_TRANS: Attagene TRANS-FACTORIAL HepG2 Assay for human Constitutive Androstane Receptor (CAR) (AID 2282969; active = hit-call score of the fitted dose curve at least 0.9, where 1 is the maximum;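 note: activators raise reporter mRNA above DMSO so AC50 marks induction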). The note with it: HepG2 Attagene TRANS-FACTORIAL CAR reporter. The method, boiled down:
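HepG2 cells transiently transfected with multiplexed GAL4-UAS reporter units expressing chimeric NR-Gal4 proteins; compound exposure 24 h. Reporter mRNA measured by RT-PCR, 6-FAM labelling, HpaI digestion and capillary electrophoresis; gain-of-signal fitted against DMSO baseline.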

For assay [13], the target named is X-box-binding protein 1 (Homo sapiens) (UniProt P17861). As to the kind of experiment: ATG_Xbp1_CIS: Attagene CIS-FACTORIAL HepG2 Assay for human X-box Binding Protein 1 (XBP1) (AID 2282972). Conditions: HepG2 XBP1 cis-element reporter, Attagene multiplex; actives raise or lower the signal. The method, boiled down: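 Fluorescence-labelled cDNA fragments from reporter transcripts, separated by capillary electrophoresis, give the signal. Source: HepG2 cells transfected with promoter-driven reporter units, harvested 24 h post-dose. DMSO served as reference for bidirectional curve fitting.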
Sequence of X-box-binding protein 1 (Homo sapiens) (P17861 whole entry, looked up, the tested form may be a part): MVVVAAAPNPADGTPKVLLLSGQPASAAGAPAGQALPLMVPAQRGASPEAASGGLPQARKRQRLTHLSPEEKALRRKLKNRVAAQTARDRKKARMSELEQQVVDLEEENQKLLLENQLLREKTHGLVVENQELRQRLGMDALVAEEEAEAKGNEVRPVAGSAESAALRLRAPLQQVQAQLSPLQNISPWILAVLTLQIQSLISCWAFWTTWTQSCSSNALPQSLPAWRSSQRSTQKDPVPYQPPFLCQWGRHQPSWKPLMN

Assay [14] in a line: ATG_M_19_TRANS: Attagene TRANS-FACTORIAL HepG2 Assay for M19 Transcription Factor (Internal Marker) (AID 2282974; active = hit-call score of the fitted dose curve at least 0.9, where 1 is the maximum). Conditions: HepG2 Attagene TRANS-FACTORIAL M19 internal marker reporter. The procedure, abridged:
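Cells: human HepG2, transiently transfected with multiplexed reporter transcription units. Exposure: 24 h. Detection: RT-PCR of reporter mRNA with capillary electrophoresis. Analysis: gain-of-signal vs DMSO.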

The target of assay [15] is Estrogen receptor (Homo sapiens) (UniProt P03372). Put plainly: ATG_ERa_TRANS: Attagene TRANS-FACTORIAL HepG2 Assay for human Estrogen Receptor alpha (ERa) (AID 2282970; active = hit-call score of the fitted dose curve at least 0.9, where 1 is the maximum). Conditions: HepG2 Attagene TRANS ERa GAL4 reporter, mRNA. The method, boiled down:
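Human liver HepG2, transient transfection of multiple GAL4-UAS reporter units; TRANS format (exogenous NR-Gal4 chimera). 24 h dosing. Readout: reporter mRNA, RT-PCR, 6-FAM primer extension, HpaI digest, capillary electrophoresis. Positive direction vs DMSO.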

Assay [16] can be described thus: ATG_Sox_CIS: Attagene CIS-FACTORIAL HepG2 Assay for human SRY-box transcription factor (SOX) (AID 2282960). The note with it: HepG2 Attagene cis-factorial SOX reporter, mRNA; actives raise or lower the signal. The procedure, abridged:
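Transient MRTU transfection of HepG2; 24 h compound incubation; TriZol RNA, oligo(dT) RT, PCR, 6-FAM primer extension, HpaI cut, CE. Bidirectional fit, DMSO = baseline.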

Assay [17] deals with Steroid hormone receptor ERR1 (Homo sapiens) (UniProt P11474). As to the kind of experiment: ATG_ERRa_TRANS: Attagene TRANS-FACTORIAL HepG2 Assay for human Estrogen-Related Receptor alpha (ERRa) (AID 2282971; active = hit-call score of the fitted dose curve at least 0.9, where 1 is the maximum). Conditions: HepG2 Attagene TRANS reporter, ERRa transactivation. The procedure, abridged: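 Reporter transcript induction was quantified by RT-PCR and capillary electrophoresis of FAM-labelled, HpaI-cut products after 24 h treatment of HepG2 cells carrying transiently transfected GAL4-UAS reporter units and an exogenous ERRa-Gal4 fusion; activity scored as increase over DMSO.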
Sequence of Steroid hormone receptor ERR1 (Homo sapiens) (P11474 whole entry, looked up, the tested form may be a part): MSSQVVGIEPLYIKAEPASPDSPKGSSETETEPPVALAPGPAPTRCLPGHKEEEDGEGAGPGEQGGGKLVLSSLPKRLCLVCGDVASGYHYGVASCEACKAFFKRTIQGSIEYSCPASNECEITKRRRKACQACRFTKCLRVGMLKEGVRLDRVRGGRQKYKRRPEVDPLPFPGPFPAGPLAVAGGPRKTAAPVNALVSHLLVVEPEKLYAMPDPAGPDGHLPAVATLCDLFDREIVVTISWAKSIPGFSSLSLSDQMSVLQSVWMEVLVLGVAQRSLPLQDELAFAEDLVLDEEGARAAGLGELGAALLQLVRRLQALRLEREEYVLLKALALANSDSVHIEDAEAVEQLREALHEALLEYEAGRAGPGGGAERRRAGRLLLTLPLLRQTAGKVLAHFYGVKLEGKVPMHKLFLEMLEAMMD

Assay [18] is described as follows: ATG_GAL4_TRANS: Attagene TRANS-FACTORIAL HepG2 Assay for GAL4 (Internal Marker) (AID 2282976; active = hit-call score of the fitted dose curve at least 0.9, where 1 is the maximum). The note with it: HepG2 Attagene TRANS GAL4 internal marker reporter. The procedure, abridged:
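First, HepG2 cells were transfected with reporter units under GAL4-UAS control. Next, they were treated with chemical for 24 h. Finally, RNA was reverse-transcribed, PCR-amplified, FAM-labelled and resolved by capillary electrophoresis, with induction scored against DMSO.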

Assay [19] has as its target Estrogen-related receptor gamma (Homo sapiens) (UniProt P62508). As to the kind of experiment: ATG_ERRg_TRANS: Attagene TRANS-FACTORIAL HepG2 Assay for human Estrogen-Related Receptor gamma (ERRg) (AID 2282977; active = hit-call score of the fitted dose curve at least 0.9, where 1 is the maximum;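 note: hits increase reporter signal over DMSO so potencies reflect activators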). Conditions: HepG2 Attagene TRANS reporter, ERRg transactivation. The method, boiled down: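 Transient HepG2 transfectants, 24 h compound exposure, GAL4-UAS reporter mRNA by RT-PCR/6-FAM labelling/capillary electrophoresis; positive direction vs DMSO.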

Sequence of Signal transducer and activator of transcription 3 (Homo sapiens) (P40763 whole entry, looked up): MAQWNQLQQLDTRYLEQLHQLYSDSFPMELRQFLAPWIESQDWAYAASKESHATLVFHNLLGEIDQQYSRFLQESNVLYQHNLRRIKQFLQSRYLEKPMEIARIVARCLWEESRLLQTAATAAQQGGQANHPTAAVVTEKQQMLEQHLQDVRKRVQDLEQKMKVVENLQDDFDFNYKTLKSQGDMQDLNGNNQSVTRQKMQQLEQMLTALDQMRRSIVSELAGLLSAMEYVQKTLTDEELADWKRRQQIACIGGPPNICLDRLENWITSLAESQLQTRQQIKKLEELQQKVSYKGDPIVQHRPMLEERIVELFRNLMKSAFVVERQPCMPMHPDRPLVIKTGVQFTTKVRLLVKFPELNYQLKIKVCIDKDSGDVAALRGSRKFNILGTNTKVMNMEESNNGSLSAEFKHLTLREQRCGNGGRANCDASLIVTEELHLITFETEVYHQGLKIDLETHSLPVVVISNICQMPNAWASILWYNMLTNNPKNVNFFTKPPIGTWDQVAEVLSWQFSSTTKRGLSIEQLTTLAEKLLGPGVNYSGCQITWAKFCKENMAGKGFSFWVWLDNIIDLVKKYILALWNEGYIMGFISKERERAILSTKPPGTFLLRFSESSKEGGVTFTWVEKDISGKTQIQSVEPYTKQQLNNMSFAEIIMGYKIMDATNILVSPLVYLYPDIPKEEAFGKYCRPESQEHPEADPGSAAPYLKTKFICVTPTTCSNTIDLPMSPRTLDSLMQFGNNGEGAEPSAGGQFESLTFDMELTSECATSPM
Sequence of Transcription factor Sp1 (Homo sapiens) (P08047 whole entry, looked up): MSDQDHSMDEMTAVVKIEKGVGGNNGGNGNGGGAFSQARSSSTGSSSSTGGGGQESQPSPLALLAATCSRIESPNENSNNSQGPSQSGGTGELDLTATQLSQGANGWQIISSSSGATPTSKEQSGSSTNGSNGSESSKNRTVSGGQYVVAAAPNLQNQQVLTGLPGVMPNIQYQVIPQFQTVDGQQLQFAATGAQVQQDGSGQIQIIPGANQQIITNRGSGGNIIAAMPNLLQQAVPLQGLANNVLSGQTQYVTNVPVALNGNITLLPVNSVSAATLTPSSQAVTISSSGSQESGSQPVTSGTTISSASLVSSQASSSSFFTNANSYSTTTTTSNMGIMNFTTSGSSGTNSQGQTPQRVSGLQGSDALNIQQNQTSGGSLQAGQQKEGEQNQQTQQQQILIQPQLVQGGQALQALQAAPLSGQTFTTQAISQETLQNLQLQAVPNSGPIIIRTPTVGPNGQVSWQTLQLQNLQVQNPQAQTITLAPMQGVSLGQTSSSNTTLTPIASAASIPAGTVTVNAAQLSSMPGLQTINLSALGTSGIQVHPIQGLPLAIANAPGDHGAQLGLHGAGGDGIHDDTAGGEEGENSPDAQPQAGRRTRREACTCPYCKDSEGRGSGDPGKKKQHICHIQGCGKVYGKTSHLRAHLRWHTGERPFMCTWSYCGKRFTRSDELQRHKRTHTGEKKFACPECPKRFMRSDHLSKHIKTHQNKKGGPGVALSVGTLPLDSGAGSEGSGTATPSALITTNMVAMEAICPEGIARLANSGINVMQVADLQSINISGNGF
Sequence of Paired box protein Pax-6 (Homo sapiens) (P26367 whole entry, looked up): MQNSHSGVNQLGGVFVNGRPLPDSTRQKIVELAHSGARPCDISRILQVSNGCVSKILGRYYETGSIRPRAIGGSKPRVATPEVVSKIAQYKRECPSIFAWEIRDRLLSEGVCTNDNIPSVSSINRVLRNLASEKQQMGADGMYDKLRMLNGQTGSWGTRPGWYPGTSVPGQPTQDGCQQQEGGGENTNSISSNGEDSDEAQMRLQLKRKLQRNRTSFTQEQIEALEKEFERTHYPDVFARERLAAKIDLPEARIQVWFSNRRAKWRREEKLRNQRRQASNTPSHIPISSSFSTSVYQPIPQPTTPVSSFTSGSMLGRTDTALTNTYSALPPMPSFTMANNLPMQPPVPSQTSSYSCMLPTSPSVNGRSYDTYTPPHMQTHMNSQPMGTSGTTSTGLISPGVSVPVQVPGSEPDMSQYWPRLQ
Sequence of Nuclear receptor subfamily 1 group I member 3 (Homo sapiens) (Q14994 whole entry, looked up, the tested form may be a part): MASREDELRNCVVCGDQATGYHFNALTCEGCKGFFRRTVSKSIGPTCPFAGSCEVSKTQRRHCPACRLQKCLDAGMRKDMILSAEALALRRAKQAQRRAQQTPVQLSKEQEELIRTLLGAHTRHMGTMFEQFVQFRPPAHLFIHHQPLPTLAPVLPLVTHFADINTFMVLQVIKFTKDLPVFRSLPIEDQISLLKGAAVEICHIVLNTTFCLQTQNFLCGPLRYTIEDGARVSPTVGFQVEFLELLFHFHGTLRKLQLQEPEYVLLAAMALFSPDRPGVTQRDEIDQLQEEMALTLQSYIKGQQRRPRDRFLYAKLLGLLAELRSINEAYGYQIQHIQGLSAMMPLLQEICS
Sequence of Estrogen receptor (Homo sapiens) (P03372 whole entry, looked up, the tested form may be a part): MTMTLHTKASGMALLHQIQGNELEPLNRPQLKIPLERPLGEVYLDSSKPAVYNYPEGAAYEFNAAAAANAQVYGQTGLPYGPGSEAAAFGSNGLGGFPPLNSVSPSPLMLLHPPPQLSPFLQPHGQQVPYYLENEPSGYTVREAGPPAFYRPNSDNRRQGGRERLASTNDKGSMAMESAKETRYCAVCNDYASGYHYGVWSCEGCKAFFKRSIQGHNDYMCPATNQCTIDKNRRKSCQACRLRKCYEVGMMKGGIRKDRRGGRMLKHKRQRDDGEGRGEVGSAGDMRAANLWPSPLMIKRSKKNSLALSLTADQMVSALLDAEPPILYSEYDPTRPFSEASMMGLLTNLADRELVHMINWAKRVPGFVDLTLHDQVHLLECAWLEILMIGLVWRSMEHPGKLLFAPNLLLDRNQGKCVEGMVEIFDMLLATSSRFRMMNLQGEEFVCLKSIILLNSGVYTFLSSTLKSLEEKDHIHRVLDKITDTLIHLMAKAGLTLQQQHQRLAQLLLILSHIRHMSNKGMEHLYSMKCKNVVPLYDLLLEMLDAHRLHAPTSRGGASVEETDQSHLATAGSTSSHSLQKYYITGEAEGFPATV
Sequence of Estrogen-related receptor gamma (Homo sapiens) (P62508 whole entry, looked up, the tested form may be a part): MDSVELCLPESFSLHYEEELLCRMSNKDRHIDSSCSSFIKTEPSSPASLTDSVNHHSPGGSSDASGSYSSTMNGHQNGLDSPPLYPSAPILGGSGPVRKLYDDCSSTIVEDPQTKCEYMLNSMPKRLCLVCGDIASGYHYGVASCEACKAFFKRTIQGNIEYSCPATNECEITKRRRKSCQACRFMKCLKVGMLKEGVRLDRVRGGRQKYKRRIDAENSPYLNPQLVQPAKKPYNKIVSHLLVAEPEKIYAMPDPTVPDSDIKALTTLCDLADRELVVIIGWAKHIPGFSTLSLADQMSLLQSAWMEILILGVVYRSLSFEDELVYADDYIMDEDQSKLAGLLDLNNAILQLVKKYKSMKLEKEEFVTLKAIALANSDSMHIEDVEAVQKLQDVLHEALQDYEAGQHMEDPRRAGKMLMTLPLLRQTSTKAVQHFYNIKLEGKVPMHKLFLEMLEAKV

In the case of `C=C(C)c1cccc(C(C)(C)N=C=O)c1`, the result in assay [1], in assay [3], in assay [4], in assay [5], in assay [6] and in assay [7] was inactive. The compound was called inactive in [8], in [9], in [10], in assay [12], in assay [13] and in [14]. The half-maximal activity concentration (AC50) (in general, the concentration giving half of the maximal activity seen) in [2] was 0.0919 µM (active); in assay [11], 0.377 µM (active).
As for `CCCCC(CC)CCC(CC(C)C)OS(=O)(=O)O` (stereo not given), the compound was called inactive in assay [1], in [3], in assay [6], in assay [7], in assay [8] and in [9]. The compound was called inactive in [10], in assay [15] and in [13]. The half-maximal activity concentration (AC50) in [2] is 27.2 µM (active).
On to `CCO[Si](C)(OCC)OCC`, for which the compound was called inactive in [1], in assay [2], in [3], in assay [16], in [4] and in assay [6]. Also, the compound was classed as inactive in assay [7], in assay [8], in assay [9], in [10], in [11] and in [15]. The compound was called inactive in [13].
For the compound `C=CC(=O)OCCC(=O)O`, the outcome in assay [1], in [2], in assay [3], in [4], in assay [5] and in assay [6] was inactive. Besides, the compound was called inactive in assay [7], in [8], in [9], in assay [10], in [11] and in [12]. In addition, the result in assay [17], in assay [13], in [18] and in assay [19] was inactive.
For the compound `NC(CO)(CO)CO`, the compound was called inactive in assay [1], in assay [3], in assay [16], in assay [4], in assay [5] and in [6]. Further, the result in assay [7], in [8], in assay [10], in [11] and in [13] was inactive. Also, in assay [2], the AC50 is 42 µM (active).
